Experimental data published in PubChem BioAssay (NCI).
Where “and” joins values, the source holds several entries; their conditions need not be identical. Identical values can stand only once. Compounds without any hit were thinned out: in the full panel of roughly 83,000, 20% have a hit.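 The endpoint reported here, percent growth, reads 100 for growth as untreated, 0 for no net growth and -100 for all cells dead.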 Calls of active or inactive are those of the source. The calls were made as follows: active = growth percent below 10; inactive = the rest.

Legend:
Assay in all cases: NCI-60 one-dose screen, 48 h (100 = growth as untreated, 0 = no growth, -100 = all killed)
Conditions in all cases: 10 µM unless noted
[1] = tested on: T-47D breast
[2] = tested on: BT-549 breast
[3] = tested on: MDA-MB-435 melanoma
[4] = tested on: SW-620 colon
[5] = tested on: MCF7 breast
[6] = tested on: HCT-116 colon
[7] = tested on: HCC-2998 colon
[8] = tested on: KM12 colon

Row | SMILES | growth [1] | growth [2] | growth [3] | growth [4] | growth [5] | growth [6] | growth [7] | growth [8]
1 | COc1cc(C(=O)c2cc(C(C)=O)c3ccc(C)cn23)cc(OC)c1OC | 37.9% (inactive) | 53.1% (inactive) | -12.7% (active) | 32.4% (inactive) | 14.8% (inactive) | 18.4% (inactive) | 61.6% (inactive) | 28.6% (inactive)
2 | C=C(C)[C@@H]1CC[C@]2(COP(=O)(OCC)OCC)CC[C@]3(C)[C@H](CC[C@@H]4[C@@]5(C)CC[C@H](OP(=O)(OCC)OCC)C(C)(C)[C@@H]5CC[C@]43C)[C@@H]12 | 20.8% (inactive) | 65% (inactive) | 61% (inactive) | 38.4% (inactive) | 0.255% (active) | 6.75% (active) | 19.9% (inactive) | 54.2% (inactive)
3 | C/C(=N/N)c1nnn(-c2ccc(Br)cc2)c1C | 102% (inactive) | 102% (inactive) | 102% (inactive) | 105% (inactive) | 77.6% (inactive) | 103% (inactive) | 107% (inactive) | 99.4% (inactive)
4 | C#CCOc1ccc(/C=N/Nc2nc(-c3ccc(OC)cc3)cs2)cc1 | 68.7% (inactive) | 89.1% (inactive) | 79.3% (inactive) | 93.3% (inactive) | 69.8% (inactive) | 71.4% (inactive) | 103% (inactive) | 78.8% (inactive)
5 | CCOC(=O)C1=C(C)NC(C)=C(C(=O)OCc2ccccc2)C1c1cccc(C#N)c1 (stereo not drawn) | 27% (inactive) | 31.7% (inactive) | -10.4% (active) | 29.7% (inactive) | 21.2% (inactive) | 13.2% (inactive) | 70.8% (inactive) | 25.5% (inactive)
6 | Cc1ccc(OCc2occc2C(=O)N2CCOCC2)cc1 | 93.1% (inactive) | 117% (inactive) | 100% (inactive) | 102% (inactive) | 85.6% (inactive) | 105% (inactive) | 103% (inactive) | 107% (inactive)
7 | N#C/C(=C\c1ccc(-c2ccc(Cl)c(Cl)c2)o1)C(=O)Nc1ncc(Cc2ccc(Cl)cc2)s1 | 17.9% (inactive) | 42.1% (inactive) | 26.9% (inactive) | 10.8% (inactive) | 58.7% (inactive) | 9.52% (active) | 81.8% (inactive) | 19.6% (inactive)
8 | O=C(/C=C/c1ccc(Cl)c(Cl)c1)Nc1ncc(Cc2ccc(Cl)c(Cl)c2)s1 | 24.6% (inactive) | 47.4% (inactive) | 26.9% (inactive) | 33.3% (inactive) | 28.7% (inactive) | 26.6% (inactive) | 41.2% (inactive) | 13.3% (inactive)
9 | CCc1nnc(NC(=O)c2cc(-c3ccc(Cl)cc3Cl)oc2C)s1 | 61.7% (inactive) | 90.4% (inactive) | 90.6% (inactive) | 93.3% (inactive) | 84.9% (inactive) | 42.2% (inactive) | 111% (inactive) | 72.7% (inactive)
10 | CS(=O)(=O)c1nccc(-c2c(-c3cccc(OCc4ccc(Cl)c(C(F)(F)F)c4)c3)nc3sccn23)n1 | -45.6% (active) | 101% (inactive) | 103% (inactive) | 61.2% (inactive) | -67.8% (active) | 70.4% (inactive) | -50.1% (active) | 37% (inactive)
11 | COc1ccc(/C=N/NC(=O)CSc2nc(-c3cnccn3)cc(-c3cccs3)c2C#N)cc1 | 68.7% (inactive) | 49.2% (inactive) | 81.6% (inactive) | 93% (inactive) | 76.8% (inactive) | 22.4% (inactive) | 79.1% (inactive) | 64.7% (inactive)
12 | C#Cc1nc(C(=O)NCCCCCCC(=O)NO)cs1 | -38.5% (active) | 50.3% (inactive) | -34.9% (active) | 0.565% (active) | 6.97% (active) | -18.2% (active) | 25.9% (inactive) | -7.86% (active)
13 | O=C(O)c1ccc(-n2c(=O)n(-c3cccc(C(F)(F)F)c3)c(=O)c3cc(-c4ccc(F)cc4F)ccc32)cc1 | -5.81% (active) | -3.47% (active) | 5.93% (active) | 15.5% (inactive) | 1.46% (active) | 4.2% (active) | 13.4% (inactive) | 4.47% (active)
14 | COC(=O)CCSC1=C(C)C(=O)c2ccccc2C1=O | 43.5% (inactive) | 88.8% (inactive) | 106% (inactive) | 96.3% (inactive) | 73.3% (inactive) | 91.5% (inactive) | 111% (inactive) | 82.7% (inactive)
15 | COc1cccc2c1C=CC1(O2)Oc2cccc(OC)c2C=C1C (stereo not drawn) | 45.7% (inactive) | 25.1% (inactive) | -10.1% (active) | 30% (inactive) | 13.1% (inactive) | 14% (inactive) | 15.8% (inactive) | 20.5% (inactive)
16 | Cc1ccc(C)c(NC2=C(Cl)C(=O)c3nc(C)ccc3C2=O)c1 | -58% (active) | -5.46% (active) | -82.4% (active) | -49.2% (active) | -58.5% (active) | -74.1% (active) | 17.7% (inactive) | 36.7% (inactive)

Row | SMILES | growth [1] | growth [2] | growth [3] | growth [4] | growth [5] | growth [6] | growth [7] | growth [8]
17 | Nn1c(=O)n(-c2cccc(C(F)(F)F)c2)c(=O)c2cc(-c3ccc(F)cc3F)ccc21 | -13.8% (active) | -6.33% (active) | 3.27% (active) | 17% (inactive) | 1.3% (active) | 3.16% (active) | 12.5% (inactive) | 8.93% (active)
18 | O=C(/C=C/c1ccccc1)c1cccc(O)c1 | 97.8% (inactive) | 95.4% (inactive) | 95.9% (inactive) | 104% (inactive) | 14% (inactive) | 80% (inactive) | 111% (inactive) | 88.8% (inactive)
19 | CN(C)CCCOc1ccc(C(=C(c2ccccc2)C2CCCC2)c2ccc(OCCCN(C)C)cc2)cc1 | -76.6% (active) | -83.3% (active) | -62.8% (active) | -34.2% (active) | -65.8% (active) | -44.7% (active) | -83.9% (active) | -96.9% (active)
20 | CN1CCN(Cc2ccc(/C=N/Nc3ccnc4cc(Cl)ccc34)cc2)CC1 | 103% (inactive) | 123% (inactive) | 93.6% (inactive) | 69.9% (inactive) | 54.7% (inactive) | 37% (inactive) | 67.8% (inactive) | 74.8% (inactive)
21 | Cn1c(SCC(=O)c2ccco2)nc2ccccc2c1=O | 55.3% (inactive) | 96.5% (inactive) | 105% (inactive) | 111% (inactive) | 18.3% (inactive) | 102% (inactive) | 112% (inactive) | 86.3% (inactive)
22 | O=C1c2ccccc2C23C(=C(c4cncnc4)c4ccccc42)CCCN13 (stereo not drawn) | 93.3% (inactive) | 120% (inactive) | 94.6% (inactive) | 103% (inactive) | 103% (inactive) | 97.9% (inactive) | 103% (inactive) | 96.6% (inactive)
23 | Cc1ccccc1NC(=O)Nc1nc2ccc([N+](=O)[O-])cc2s1 | -10.8% (active) | -2.98% (active) | 5.39% (active) | 11.6% (inactive) | 4.12% (active) | 2.44% (active) | 24.6% (inactive) | 4.18% (active)
24 | CCOC(=O)c1cccc(NC2=C(Cl)C(=O)C(C)=C(C)C2=O)c1 | -37.5% (active) | 131% (inactive) | 104% (inactive) | 100% (inactive) | 84.7% (inactive) | 84.9% (inactive) | 111% (inactive) | 89.6% (inactive)
25 | Cc1ccc(-c2csc(N/N=C/c3cccs3)n2)cc1 | 72.6% (inactive) | 112% (inactive) | 98% (inactive) | 108% (inactive) | 70.8% (inactive) | 70% (inactive) | 115% (inactive) | 90.8% (inactive)
26 | O=C1C(N2CCN(c3ccccc3)CC2)=C(Cl)C(=O)c2ncccc21 | -54.2% (active) | 97.3% (inactive) | -67% (active) | -35% (active) | -44.7% (active) | -56.1% (active) | 97.8% (inactive) | 92.3% (inactive)
27 | COc1cc(-c2nc(-c3ccccc3)[nH]c2-c2ccnc(NCCCNS(=O)(=O)c3ccc(C(F)(F)F)cc3)n2)ccc1Cl | 44.2% (inactive) and 21.1% (inactive) | 44.7% (inactive) and 67.2% (inactive) | 29.4% (inactive) and 27.5% (inactive) | 46.8% (inactive) and 55.9% (inactive) | 9.62% (active) and 18.3% (inactive) | 16.3% (inactive) and 17.4% (inactive) | 48.5% (inactive) and 51% (inactive) | 25% (inactive) and 32.5% (inactive)
28 | CC(=O)c1cc(C(=O)N2c3ccccc3Sc3ccccc32)n2c1ccc1ccccc12 | 75.5% (inactive) | 52.6% (inactive) | 3.08% (active) | 41.6% (inactive) | 30.5% (inactive) | 25.6% (inactive) | 87.8% (inactive) | 44.6% (inactive)
29 | CN1CCN(CCCCCC(=O)Nc2nc(-c3cccc(NS(=O)(=O)c4cccc5c(N(C)C)cccc45)c3)cs2)CC1 | 72.3% (inactive) | 90.7% (inactive) | 52.1% (inactive) | 92.8% (inactive) | 14.8% (inactive) | 51.6% (inactive) | 83.7% (inactive) | 79.6% (inactive)
30 | N#Cc1c(-c2ccc(F)cc2)cc(-c2c[nH]c3ccccc23)nc1-c1c[nH]c2ccccc12 | 89.9% (inactive) | 109% (inactive) | 107% (inactive) | 107% (inactive) | 89.3% (inactive) | 105% (inactive) | 109% (inactive) | 101% (inactive)
31 | CCNC(=O)Oc1ccc(/C(=C(/C)c2ccc(Cl)cc2)c2ccc(OCCN3CCCCCC3)cc2)cc1 | 10.8% (inactive) | 77.5% (inactive) | 22.5% (inactive) | -74.5% (active) | -37.8% (active) | -80% (active) | 26.1% (inactive) | 12.7% (inactive)
